Bioassay records (PubChem BioAssay)
PKA-R1A activ – activators of PKA-R1A complex. P00514+P68181. activation, % at 11.4 µM. 340,000 tested, 0.083% active. PKA-R1A dissociation, Cy5-IP20 fluorescence polarization; scaled: DMSO 0%, 113 µM cGMP 100%;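 active means percent activation above the mean of all tested compounds plus 3 SD, cut at about 19% in these data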;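 further: higher means more PKAc released from R1A so a rise in polarization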
PAFAH1B3 FP inh – blocks human PAF acetylhydrolase 1B catalytic subunit 3 | Q15102 | 340,000 tested, 0.28% active | inhibition, % at 3.39 µM | AID 492972 | recombinant PAFAH1B3, FP-rhodamine probe, fluorescence polarization;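 active means inhibition above the screen-wide average of all tested compounds plus 3 SD, cut at about 25% in these data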;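 further: 0% = enzyme with DMSO only and 100% = wells lacking PAFAH1B3 protein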
PAFAH1B2 FP inh – inhibitors of human PAFAH1B2. recombinant PAFAH1B2, FP-rhodamine activity probe, fluorescence polarization. 340,000 tested, 1.2% active. P68402. inhibition, % at 3.39 µM;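 active means inhibition above the mean of all tested compounds plus 3 SD, cut at about 24% in these data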;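 further: 0% = enzyme with DMSO and 100% = wells lacking PAFAH1B2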
PKA-R2B activ – activates the human PKA-R2B holoenzyme complex; AID 504700; activation, % at 11.4 µM; 340,000 tested, 0.079% active; P22694+P31323; PKA-R2B holoenzyme dissociation, Cy5-IP20 fluorescence polarization; R2B truncated from residue 108, S112A mutant; 0% DMSO only, 100% 113 µM cGMP;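 active means activation above a cutoff set at the mean over all compounds plus 3 SD, cut at about 18% in these data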;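 further: higher means more holoenzyme dissociation and a rise in polarization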
Target sequence (P31323 whole entry, looked up, other chains not shown, the tested form may be a part): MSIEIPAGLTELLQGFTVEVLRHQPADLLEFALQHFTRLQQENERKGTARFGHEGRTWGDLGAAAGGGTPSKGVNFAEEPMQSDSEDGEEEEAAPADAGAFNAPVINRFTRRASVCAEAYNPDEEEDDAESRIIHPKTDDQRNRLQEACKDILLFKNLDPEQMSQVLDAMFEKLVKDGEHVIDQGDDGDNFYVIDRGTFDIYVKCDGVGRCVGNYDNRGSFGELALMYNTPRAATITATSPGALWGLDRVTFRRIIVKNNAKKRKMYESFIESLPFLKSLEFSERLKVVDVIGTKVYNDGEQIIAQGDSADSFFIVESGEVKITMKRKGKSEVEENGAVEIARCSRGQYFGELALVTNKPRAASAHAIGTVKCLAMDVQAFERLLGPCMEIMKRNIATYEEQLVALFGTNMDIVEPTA
PAFAH2 FP inh – PAFAH2 (human) inhibition. recombinant PAFAH2, FP-rhodamine activity probe, fluorescence polarization. Q99487. 340,000 tested, 0.99% active. inhibition, % at 3.39 µM;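 active means inhibition above the mean over all tested compounds plus 3 SD, cut at about 30% in these data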;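 further: inhibitors block probe labeling of enzyme so polarization drops; 0% = enzyme with DMSO and 100% = wells lacking PAFAH2 protein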
pPAFAH inh – inhibitors of human plasma PAF acetylhydrolase (pPAFAH); Q13093; AID 463082; inhibition, % at 3.39 µM; recombinant pPAFAH, FP-rhodamine probe fluorescence polarization; 330,000 tested, 1.5% active;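 active means inhibition above the mean inhibition across the screen plus 3 SD, cut at about 25% in these data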;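 further: inhibitors block binding of the rhodamine activity-based probe so polarization drops; 0% = enzyme with DMSO and 100% = wells lacking pPAFAH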
* = called active by the depositor. Shown are actives, neighbours in structure and some others; about 2.6% of the full set was active somewhere.

What do the screens show for `COc1ccccc1NC(=O)CNC(c1ccccc1)c1ccccc1`?
PKA-R1A activ: 3; PAFAH1B3 FP inh: 10; PAFAH1B2 FP inh: 5; PKA-R2B activ: -6; PAFAH2 FP inh: 7; pPAFAH inh: 5

What do the screens show for `COCCn1c(SCC(=O)NCCc2ccc(OC)c(OC)c2)nc2c([nH]c3ccccc32)c1=O`?
PKA-R1A activ: -4; PAFAH1B3 FP inh: 9; PAFAH1B2 FP inh: 3; PKA-R2B activ: 5; PAFAH2 FP inh: -2; pPAFAH inh: 0

What do the screens show for `CN(CC(=O)Nc1cccc(F)c1)C(=O)CCCNC(=O)c1ccc(Cl)cc1`?
PKA-R1A activ: 7; PAFAH1B3 FP inh: 3; PAFAH1B2 FP inh: 11; PKA-R2B activ: -4; PAFAH2 FP inh: -1; pPAFAH inh: 4

How did CCOc1ccc(NS(=O)(=O)c2ccc(C(=O)NCCCN3CCOCC3)cc2)cc1 do in these assays?
PKA-R1A activ: 13; PAFAH1B3 FP inh: 12; PAFAH1B2 FP inh: 3; PKA-R2B activ: -1; PAFAH2 FP inh: -4; pPAFAH inh: 31*

Results for Cc1ccc(S(=O)(=O)N(C)c2ccc(OC(C)C(=O)N3CCCC3)cc2)cc1C (stereo not drawn) ?
PKA-R1A activ: -6; PAFAH1B3 FP inh: 5; PAFAH1B2 FP inh: 4; PKA-R2B activ: -6; PAFAH2 FP inh: 11; pPAFAH inh: -3

What do the screens show for `O=C(O)CCc1ccc(-c2ccc(Br)cc2)n1-c1ccc(O)cc1`?
PKA-R1A activ: -14; PAFAH1B3 FP inh: 0; PAFAH1B2 FP inh: 33*; PKA-R2B activ: 5; PAFAH2 FP inh: 1

What do the screens show for `CC(C)[C@H](NS(=O)(=O)c1ccccc1)C(=O)OCC(=O)NCc1ccc2c(c1)OCO2`?
PKA-R1A activ: -4; PAFAH1B3 FP inh: 3; PAFAH1B2 FP inh: 9; PKA-R2B activ: 2; PAFAH2 FP inh: 5; pPAFAH inh: 0

What do the screens show for `Cc1cccc(N2CCN(C(=O)N3CCCCC3)CC2)c1C`?
PKA-R1A activ: 5; PAFAH1B3 FP inh: 8; PAFAH1B2 FP inh: -3; PKA-R2B activ: 10; PAFAH2 FP inh: 23; pPAFAH inh: 29*

How did CCN(CC(=O)NCc1ccc(Cl)cc1)C(=O)/C=C/c1ccccc1 do in these assays?
PKA-R1A activ: 6; PAFAH1B3 FP inh: 6; PAFAH1B2 FP inh: 27*; PKA-R2B activ: -7; PAFAH2 FP inh: 2; pPAFAH inh: 6

How did O=C(Nc1ccccc1C(F)(F)F)c1ccc2nccnc2c1 do in these assays?
PKA-R1A activ: 4; PAFAH1B3 FP inh: 9; PAFAH1B2 FP inh: -2; PKA-R2B activ: 7; PAFAH2 FP inh: -2; pPAFAH inh: 8

Results for Cc1ccc(CN2CC(C(=O)Nc3ncc(C)s3)CC2=O)cc1 (stereo not drawn) ?
PKA-R1A activ: 0; PAFAH1B3 FP inh: 8; PAFAH1B2 FP inh: -1; PKA-R2B activ: -9; PAFAH2 FP inh: 1

How did COc1ccc2[nH]c(O)c(N=NC(=O)Cc3cccs3)c2c1 do in these assays?
PKA-R1A activ: -19; PAFAH1B3 FP inh: 13; PAFAH1B2 FP inh: 14; PKA-R2B activ: -3; PAFAH2 FP inh: 12; pPAFAH inh: 25*

How did O=C(COc1ccc(S(=O)(=O)Nc2ccccc2)cc1)NCc1ccncc1 do in these assays?
PKA-R1A activ: 4; PAFAH1B3 FP inh: 5; PAFAH1B2 FP inh: 5; PKA-R2B activ: -3; PAFAH2 FP inh: 7; pPAFAH inh: 27*

How did Cc1nc(C)c(C(=O)OCC(=O)Nc2ccccc2)s1 do in these assays?
PKA-R1A activ: -1; PAFAH1B3 FP inh: 13; PAFAH1B2 FP inh: -1; PKA-R2B activ: -4; PAFAH2 FP inh: 95*; pPAFAH inh: 26*

How did Cc1cc(Cl)c2oc(C(=O)N(C)C3CCOC3)c(C)c2c1 (stereo not drawn) do in these assays?
PKA-R1A activ: -10; PAFAH1B3 FP inh: 5; PAFAH1B2 FP inh: -10; PKA-R2B activ: -2; PAFAH2 FP inh: -3; pPAFAH inh: 1

What do the screens show for `O=C(Cc1cccc(C(F)(F)F)c1)NCc1cccnc1`?
PKA-R1A activ: 8; PAFAH1B3 FP inh: 13; PAFAH1B2 FP inh: -1; PKA-R2B activ: -8; PAFAH2 FP inh: 2; pPAFAH inh: 0

How did Cc1ccn2c(=O)nc(SCC(=O)N3CCC(C)CC3)nc2c1 do in these assays?
PKA-R1A activ: -9; PAFAH1B3 FP inh: 2; PAFAH1B2 FP inh: 1; PKA-R2B activ: -10; PAFAH2 FP inh: 6; pPAFAH inh: 26*

Results for O=C(NCC(=O)N1CCC2(CC1)NCCc1[nH]cnc12)c1ccc2ccccc2c1 ?
PKA-R1A activ: 5; PAFAH1B3 FP inh: 1; PAFAH1B2 FP inh: -2; PKA-R2B activ: -2; PAFAH2 FP inh: 6; pPAFAH inh: 8
